# Compound activity (PubChem)
# Sampled rows, rich in hits. Any-hit rate of the full collection: about 4%.
# D1 potentiator: enhances dopamine response at the human D1 receptor. P21728. HEK293 TREx D1 cells, calcium flux, dopamine EC20 potentiation. potentiation, % at 10 µM. 360,000 tested, 0.036% active. AID 504651; in the data active means potentiation above about 30%; further: 0% is about no effect
# D1 agonist: human D1 receptor agonism; AID 504660; P21728; 360,000 tested, 1% active; HEK293 T-REx D1 cells, calcium flux, agonist mode; activation, % at 2 µM; in the data active means activation above about 30%; further: 0% is about no effect
#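 Agonism was scored from calcium flux recorded over 180 s (1 read/s) after pintool compound addition, following a 10-cycle baseline. Cells were inducible force-coupled HEK293 TREx D1, plated overnight at 30 C and loaded with no-wash calcium dye.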
# TRHR enhancer-1: allosteric enhancers of human TRH receptor. P34981. TRHR cells, fluo-8 calcium fluorescence, EC20 TRH enhancement. enhancement, % at 2 µM. 360,000 tested, 0.66% active. AID 493056; in the data active means enhancement above about 30%; further: 0% is about no effect
# Target sequence (P34981 whole entry, looked up): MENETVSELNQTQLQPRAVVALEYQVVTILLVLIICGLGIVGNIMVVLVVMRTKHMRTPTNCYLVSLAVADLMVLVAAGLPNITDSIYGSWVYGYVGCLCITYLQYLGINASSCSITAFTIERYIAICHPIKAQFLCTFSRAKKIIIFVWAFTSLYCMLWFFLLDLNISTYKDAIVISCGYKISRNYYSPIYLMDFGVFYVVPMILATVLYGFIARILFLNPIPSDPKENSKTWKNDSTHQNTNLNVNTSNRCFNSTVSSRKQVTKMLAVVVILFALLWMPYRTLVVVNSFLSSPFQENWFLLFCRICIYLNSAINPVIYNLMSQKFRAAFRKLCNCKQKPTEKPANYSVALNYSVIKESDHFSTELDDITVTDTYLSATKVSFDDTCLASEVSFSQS
#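 TRHR-expressing cells loaded with fluo-8 calcium dye were read kinetically (ex 480/em 530) during compound addition, then stimulated with an EC20 of TRH (10 nM final). Enhancement of the Gq-mediated intracellular calcium response was scored.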
# TRHR agonist-1: TRH receptor (human) agonism; P34981; TRHR cells, calcium flux fluo-8, FDSS agonist mode; activation, % at 2 µM; 360,000 tested, 0.18% active; AID 493084; in the data active means activation above about 30%; further: 0% is about no effect
#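 TRHR-expressing cells loaded with fluo-8 calcium dye; 23 nL library compound pin-transferred, kinetic FDSS fluorescence (Ex 480/Em 530) recorded about 180 s for agonist-induced calcium release, before a 10 nM TRH EC20 addition for potentiator mode.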
# Glioma ERSR ind: induces the endoplasmic reticulum stress response in human glioma cells; U87-MG GRP78 promoter luciferase reporter, 16 h; Potency, µM, for inactives: top-dose activation, actives largely listed as activators; 420,000 tested, 0.02% active; further: potency means the concentration at half of the fitted maximal effect; series mostly up to about 76 µM; % of control where 0% means no effect; nearly all actives have a fitted effect of over 35% in size
#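 ERSR induction read as luciferase luminescence (Bright-Glo, 10 min at room temperature) in stably transfected human U87-MG glioma cells exposed to compounds for 16 h, using GRP78 as sensor.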
# D1 antagonist: blocks dopamine activation of the human D1 receptor | P21728 | HEK293 TREx D1 cells, calcium flux, dopamine EC80; active compounds read low | activity change, negative = inhibition, % at 10 µM | 360,000 tested, 3.2% active; in the data active means activity change below about -30%; further: on the % scale 0 is the no-effect control and ±100 the full control effect
#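 Using tetracycline-induced force-coupled D1 Hek293 cells and a calcium dye, signals were followed for 180 s after compound, then for 180 s after EC80 dopamine, to detect inhibitors.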
# TRHR enhancer-2: human TRH receptor allosteric enhancement confirmation; activity change, negative = inhibition, % at 46.1 µM; shares compounds with TRHR enhancer-1; 970 tested, under 10 active; TRH receptor cell assay, enhancer confirmation qHTS; AID 493076;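 further: compound effect scored on response to added TRH at EC20 of 10 nM; 0% is about no effect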
# TRHR agonist-2: human TRH receptor agonism confirmation; shares compounds with TRHR enhancer-1; Potency, µM (top dose mostly 46.1 µM), without a hit: top-dose activation, hits mostly activators; 970 tested, 8% active; TRHR-expressing cells, agonist activation read-out; AID 493078; further: potency means the concentration at half of the fitted maximal effect; 0% is about no effect; nearly all actives have a fitted effect of over 75% in size
# Numbers without * were called inactive; ? = inconclusive; . = no result given. Unless noted, the call rests on the fitted dose curve; in most records, active means well fitted curve in the direction sought with a large enough effect; inconclusive means small, poorly fitted or top-dose-only effect, or another doubt; inactive means no such curve, though single readings can be large; an effect the other way counts as inactive or inconclusive.
SMILES,D1 potentiator,D1 agonist,TRHR enhancer-1,TRHR agonist-1,Glioma ERSR ind,D1 antagonist,TRHR enhancer-2,TRHR agonist-2
CCN(CC)c1ccc(CN2CCC(C(=O)NCc3ccc(C)cc3)CC2)cc1,-2.5,6.6,44.8*,-0.4,-5.7%,-7.4,9.2,2.2%
COc1cc(/C=C(\C#N)c2nc3ccccc3n2C)cc(OC)c1O,-3.5,63.8*,17.3,118.7*,6.8%,1.4,-1.0,18.4µM*
Cc1nn(-c2ccccc2)c(N2CCCC2)c1/C=N/NC(=O)c1ccccc1O,-3.0,3.4,82.5*,0.3,-1.7%,-5.7,-8.5,?
N#Cc1c(N)n(CCNC(=O)c2ccccc2)c2nc3ccccc3nc12,1.3,5.3,4.0,27.7,-1.5%,-1.8,-5.8,-0.7%
CCCCn1nnnc1SCC(=O)Nc1ccc(N(C)C)cc1,-4.0,0.8,53.7*,0.1,-1.9%,14.8,-2.3,1.3%
C=CCNC(=O)/C(=C/c1cn(-c2ccccc2)nc1-c1cccc([N+](=O)[O-])c1)NC(=O)c1ccccc1,-1.0,2.8,4.3,-0.2,-3.1%,-19.4,.,.
CN1OCC(S(=O)(=O)c2ccccc2)C1c1ccccc1 (stereo not given),0.1,1.9,44.2*,0.3,0.8%,-9.5,8.1,2.7%
Cc1ccc2cc(NC(=O)c3ccccc3C)ccc2n1,5.8,1.5,49.6*,0.1,-1.0%,20.1,2.2,0.9%
O=S(=O)(NCC1CCCO1)c1ccc(Cl)cc1 (stereo not given),0.0,3.8,45.5*,0.0,-1.2%,-3.8,-2.2,0.9%
CCCC(=O)N1CCC1(C)C(=O)Nc1cc(OC)ccc1OC (stereo not given),.,.,.,.,-1.9%,.,.,.
COc1ccc(N2C(=O)[C@@H]3[C@H](C2=O)[C@H](C(C)=O)N2c4ccccc4C=C[C@@H]32)cc1,-7.6,0.9,6.3,0.0,-3.5%,0.5,.,.
COc1ccccc1/C=C1\C(=O)Nc2ccccc21,-3.6,1.1,41.4*,0.5,9.2%,1.7,-8.8,-0.6%
CCOc1cccc(C(=O)Nc2ccc(NC(=O)c3ccc(Br)cc3)cc2)c1,-1.2,0.5,-2.4,-1.3,-1.2%,-6.1,.,.
CN(Cc1ccccc1F)C(=O)CCNC(=O)c1ccc(C(C)(C)C)cc1,-2.6,-0.5,27.7,0.4,-1.6%,-19.8,.,.
O=C(Cc1cccs1)Nc1ccc(F)c(S(=O)(=O)N2CCOCC2)c1,-0.9,7.5,-2.2,0.1,-2.9%,-12.5,.,.
CNC(=S)N(Cc1cc2cc(C)cc(C)c2[nH]c1=O)C1CCCC1,-0.8,0.6,7.1,0.2,0.0%,15.7,.,.
Cc1ccc(-c2nnn(CC(=O)N(CCN3CCOCC3)C(C(=O)NC(C)(C)C)c3ccco3)n2)cc1 (stereo not given),-1.9,-0.7,13.6,-0.1,-1.5%,11.1,.,.
O=C(NCCCN1CCCCCC1)c1ccc2c(c1)sc1nc(-c3ccccc3)cn12,3.9,1.7,13.9,0.3,-2.8%,-12.5,.,.
Cc1ccc(NS(=O)(=O)c2ccc3c(c2)oc(=O)n3C)cc1,0.4,11.9,-4.6,-0.1,2.0%,-3.5,.,.
CC(C)(C)OC(=O)N(c1cccc2cccnc12)S(=O)(=O)c1ccccc1Br,0.5,1.1,11.2,0.2,5.7%,29.6,.,.
COc1ccc(NC(=O)COC(=O)C2CCC(C(C)(C)C)CC2)c([N+](=O)[O-])c1 (stereo not given),2.8,2.9,-1.2,0.7,-1.1%,12.8,.,.
COc1ccc(C2=NN(C(=O)CSc3nccn3C)C(c3ccco3)C2)cc1 (stereo not given),.,.,.,.,-3.7%,.,.,.
N#CNC(=Nc1cccc(C(F)(F)F)c1)SCc1ccc(C(=O)O)cc1,-2.2,1.4,46.5*,0.5,4.2%,-9.6,8.7,7.2%
CC(C)(C)c1ccc(OCCC(=O)Nc2cccc(S(=O)(=O)N3CCOCC3)c2)cc1,-2.8,29.9,43.6*,0.5,-6.5%,-6.8,4.9,0.2%
CCc1ccccc1NC(=O)c1nc(-c2ccncc2)no1,2.3,-1.6,12.5,-0.1,-2.9%,0.8,.,.
SMILES,D1 potentiator,D1 agonist,TRHR enhancer-1,TRHR agonist-1,Glioma ERSR ind,D1 antagonist,TRHR enhancer-2,TRHR agonist-2
O=C(COc1ccccc1F)NNC(=O)Cc1ccc(S(=O)(=O)N2CCOCC2)s1,-2.7,1.3,4.8,0.4,-2.9%,-26.1,.,.
CCOc1ccc(NC(=O)CN(Cc2ccccc2)S(=O)(=O)c2ccc3nc(C)sc3c2)cc1,-5.8,1.5,-1.9,1.1,-2.9%,0.2,.,.
O=C(Nc1nnc(SCc2ccc(F)cc2)s1)C1=COCCO1,-5.4,0.5,42.7*,1.1,6.5%,-4.9,-2.5,2.4%
O=C(Nc1cccc(S(=O)(=O)N2CCCC2)c1)c1cccc(S(=O)(=O)N2CCOCC2)c1,-1.9,1.1,-4.5,29.1,2.1%,-1.2,4.3,1.9%
Cc1ccc(S(=O)(=O)c2nc(-c3cccs3)oc2SCC(=O)Nc2cc(C)cc(C)c2)cc1,1.0,10.7,2.1,1.0,-10.2%,-4.9,.,.
c1ccc(CNCc2nnc(-c3cc4ccccc4[nH]3)o2)cc1,0.1,5.3,0.4,0.9,.,11.5,.,.
C/C(CC(=O)Nc1cccc(C(F)(F)F)c1)=N\NC(=O)Cc1ccccc1,-10.7,5.1,57.9*,0.2,-1.5%,4.0,1.9,0.8%
COC(=O)c1c(C)oc2ccc(NS(=O)(=O)c3cccs3)cc12,-1.8,11.7,53.4*,-1.1,-0.5%,-14.2,-8.2,3.2%
CN(C)C(=O)/C(=C/c1cn(-c2ccccc2)nc1-c1cccc([N+](=O)[O-])c1)NC(=O)c1ccccc1,1.4,1.0,42.9*,-0.5,1.3%,-18.7,4.1,-0.7%
CCN1C(=O)N/C(=C/c2ccc(Sc3ccc(C)cc3)o2)C1=O,-6.2,3.0,54.1*,-0.9,-2.6%,-1.1,-7.8,1.3%
Cc1cccc(NC(=O)COc2ccc(Br)cc2/C=N/O)c1,-5.9,8.6,42.6*,-1.0,0.2%,2.9,-7.1,2.3%
Cc1ccc(NC(=O)[C@@H]2CCC(=O)N2C2OC(=O)c3ccccc32)cc1Cl (stereo not given in full),-4.8,-0.7,67.9*,0.2,-0.9%,4.7,-4.8,7.4%
Nc1ncnc2c1ncn2COC(CO)CO,.,.,.,.,-3.0%,.,.,.
CCOc1ccccc1N1CC(C(=O)Nc2cccc(S(=O)(=O)N3CCCCC3)c2)CC1=O (stereo not given),-1.7,2.3,73.7*,0.5,-5.0%,-14.3,-8.6,3.9%
Cc1nc(C)n(CC(O)COc2ccc3cc(Br)ccc3c2)n1 (stereo not given),-11.2,46.9*,43.5*,-0.6,-0.8%,-32.0*,?,6.1%
O=C1/C(=C/C=C/c2ccco2)SC(=S)N1c1ccc(O)cc1,-3.6,5.7,15.2,1.4,-0.7%,7.8,.,.
COCCN1CC(C(=O)NCCc2nc(C)c(C)s2)CCC1=O (stereo not given),1.7,5.2,-5.6,0.0,8.8%,-6.2,.,.
